# High-throughput results deposited in PubChem BioAssay by several laboratories.
# In the library only some 2.3% were active in any assay of this set; here they are far more common.
# NTR1 agonist: NTR1 (human) agonism; NTR1-U2OS beta-arrestin-GFP spot imaging, agonist mode; actives 0.17% (n = 330,000); activation, % at 20 µM;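 active = activation at or above 40% of the spot to cytoplasm intensity ratio, with at least 20 cells analyzed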;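 note: 0% = DMSO without peptide and 100% = 100 nM NTR1 peptide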
# ABHD5 PLIN5 PPI: inhibitors of human ABHD5-perilipin-5 interaction; Split G. princeps luciferase complementation, luminescence, 4 h; inhibition, % at 4 µM; actives 0.78% (n = 360,000); AID 602281;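 active = inhibition above the mean inhibition across every tested compound plus 3 SD, cut at about 22% in these data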;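 note: 0% = DMSO only wells and the 100% control is not disclosed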
# HTR2A ag: mouse HTR2A agonism via beta-arrestin recruitment | actives 0.66% (n = 360,000) | P35363 | CHO-K1 mHTR2A beta-arrestin complementation, luminescence; percent of 30 µM serotonin response | activation, % at 7.6 µM;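 active = activation above a run cutoff, the mean activation of all tested compounds plus 3 SD, cut at about 14% in these data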;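 note: 0% = plate median of compound wells and 100% = 30 µM serotonin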
# B2AR ag: agonists of human beta-2 adrenergic receptor inducing internalization. P07550. response, % (concentration not given with the values). actives 0.43% (n = 340,000). Am2.2-beta2AR cells, FAP receptor internalization, flow cytometry. AID 504454;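 active = response above a set limit, near 3 SD of response in nonfluorescent compounds, cut at about 42% in these data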
# Target sequence (P07550 whole entry, looked up): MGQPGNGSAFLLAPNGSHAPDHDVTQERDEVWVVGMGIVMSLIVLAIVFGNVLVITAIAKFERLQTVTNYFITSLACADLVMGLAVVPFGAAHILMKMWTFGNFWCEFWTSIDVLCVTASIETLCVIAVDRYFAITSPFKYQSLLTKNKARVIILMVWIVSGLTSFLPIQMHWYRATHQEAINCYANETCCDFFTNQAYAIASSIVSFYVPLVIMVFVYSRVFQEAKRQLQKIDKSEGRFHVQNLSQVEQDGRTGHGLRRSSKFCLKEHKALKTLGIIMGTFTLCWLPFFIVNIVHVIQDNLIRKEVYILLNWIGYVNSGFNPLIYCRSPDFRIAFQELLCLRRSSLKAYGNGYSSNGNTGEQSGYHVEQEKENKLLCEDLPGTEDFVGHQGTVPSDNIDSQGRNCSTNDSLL
# Exocytosis inh: lytic granule exocytosis inhibition | AID 651702 | actives 0.66% (n = 360,000) | inhibition, % at 10 µM | TALL-104 LAMP-1 surface exposure, flow cytometry; cells stimulated with thapsigargin and PMA;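 active = inhibition above about 55%, limit read from the data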
# ABHD5 PLIN5 conf: confirmation of human ABHD5-PLIN5 interaction inhibitors; shares compounds with ABHD5 PLIN5 PPI; biochemical ABHD5-PLIN5 interaction, luminescence; inhibition, % at 4 µM; actives 67% (n = 2,200); in the data active = inhibition above about 23%;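 note: 0% = DMSO vehicle wells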
# HNF4 counter: counter-screen for ABHD5-PLIN5 inhibitors: HNF4 split-luciferase | shares compounds with ABHD5 PLIN5 PPI | HNF4 dimerization, luminescence, biochemical | inhibition, % at 4 µM | actives 77% (n = 2,200);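 active = mean inhibition across replicate wells exceeding the computed hit threshold, cut at about 13% in these data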;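 note: light from luciferase halves that rejoin when HNF4 fusion proteins dimerize; 0% = DMSO only wells and the 100% control is not given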
# MOR ag counter: OPRM1 agonism in mouse HTR2A counterscreen; shares compounds with HTR2A ag; U2OS OPRM1 beta-arrestin PathHunter, luminescence; DMSO 0%, DAMGO 9.3 µM 100%; activation, % at 9.3 µM; actives 5.3% (n = 2,300); AID 624380;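 active = mean activation above the mean of DMSO-only wells plus 3 SD, cut at about 0.5% in these data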
# m5-HT2A ag conf: confirmation of mouse HTR2A serotonin receptor agonists. activation, % at 7.6 µM. CHO-K1 PathHunter beta-arrestin recruitment, luminescence; DMSO 0%, 30 µM serotonin 100%. actives 19% (n = 2,300). shares compounds with HTR2A ag;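 active = mean activation across triplicates above the hit threshold derived in the original primary screen, cut at about 15% in these data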
# Exocytosis CP01: lytic granule exocytosis inhibition | shares compounds with Exocytosis inh | TALL-104 cells, LAMP-1 externalization, flow cytometry; stimulated with PMA plus thapsigargin | inhibition, % at 10 µM | actives 11% (n = 1,500); in the data active = inhibition above about 60%;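 note: 0% = stimulated vehicle wells and 100% = unstimulated wells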
# Starred values were filed as active, the others as inactive; . = no result given.
SMILES,NTR1 agonist,ABHD5 PLIN5 PPI,HTR2A ag,B2AR ag,Exocytosis inh,ABHD5 PLIN5 conf,HNF4 counter,others
Cc1ccc2nc(N(CCCN(C)C)C(=O)c3cc(-c4cccs4)nc4ccccc34)sc2c1,13.3,25.1*,-21.9,18.3,71.8*,14.4,0.8,Exocytosis CP01=40.2
COc1cccc(C(=O)Oc2ccccc2/C=C\C(=O)c2cc3ccccc3o2)c1,.,83.4*,-6.8,10.6,86.2*,98.6*,101.5*,Exocytosis CP01=19.5
CC(SC#N)C(=O)C12CC3CC(CC(C3)C1)C2 (configuration not stated),2.7,-5.5,-0.8,8.9,-1.9,.,.,
CCOc1ccc(N2C(=O)CC(Sc3nc4ccc(OCC)cc4s3)C2=O)cc1 (configuration not stated),0.1,1.8,0.7,-1.4,25.9,.,.,
O=C(NC1CCCCC1)C(C1CC1)n1c(=O)c(-c2ccco2)nc2ccccc21 (configuration not stated),.,65.5*,16.4*,.,-1.5,71.0*,34.1*,MOR ag counter=-0.9;m5-HT2A ag conf=-2.6
CC(C)c1ccccc1NC(=O)C1CCCN(C(=O)c2ccc(Cl)cc2)C1 (configuration not stated),-0.9,3.4,6.5,24.2,18.7,.,.,
Cc1cccc(NC(=O)CN2C(=O)N/C(=C/c3ccc(C)o3)C2=O)c1,.,61.2*,-0.1,9.1,84.8*,35.2*,98.7*,Exocytosis CP01=-12.4
O=C1C=C(OCCF)CC(c2ccccc2C(F)(F)F)O1 (configuration not stated),.,6.8,3.3,.,-8.1,.,.,
Cc1ccccc1NC(=S)NC(=O)COc1ccccc1C,6.4,-8.1,3.2,-0.2,2.6,.,.,
COc1ccc(S(=O)(=O)N2CCOC2CNC(=O)C(=O)NCc2ccccn2)cc1C (configuration not stated),1.4,-5.7,-1.6,0.6,0.9,.,.,
O=C(Cn1sc2ccccc2c1=O)Nc1ccc(F)cc1,.,58.4*,-1.1,.,64.5*,68.8*,115.2*,Exocytosis CP01=103.6*
CCCC[C@@H]1C=C(C(=O)O)[C@H](c2ccc(Cl)cc2)N1S(=O)(=O)c1ccc(C)cc1,6.0,1.6,-1.8,3.4,30.8,.,.,
N#Cc1ccc(/C=C/C(=O)c2ccc3c(c2)OCO3)cc1,7.9,32.5*,6.0,6.2,-2.5,88.1*,82.2*,
O=C1c2ccccc2C(=O)N1C/C=C/c1ccccc1,-1.5,0.5,-1.0,-2.8,0.9,.,.,
Cc1ccc(NC(=O)c2cc(-c3ccc(C)o3)nc3ccccc23)cc1,2.3,35.3*,4.0,2.9,84.0*,38.0*,39.6*,Exocytosis CP01=-12.0
O=C(c1ccc(-c2ccccc2)cc1)N1CCN(c2nc3ccccc3o2)CC1,.,6.3,3.3,-4.9,0.0,.,.,
CC(C)Cc1ccc(C(C)CC2=CCC(CN(C)C)C2=O)cc1 (configuration not stated),.,38.0*,-10.7,24.1,66.1*,82.0*,80.6*,Exocytosis CP01=-4.2
COCc1ccc(CN2CCC(n3nccc3NC(=O)C(OC)c3ccccc3)CC2)o1 (configuration not stated),0.2,19.9,14.7*,-6.9,-1.9,.,.,MOR ag counter=-0.8;m5-HT2A ag conf=-1.3
COc1ccc(N2C(=O)CC(Sc3nnc(-c4ccccc4)o3)C2=O)cc1 (configuration not stated),-2.1,42.9*,0.3,2.1,57.1*,55.2*,82.9*,Exocytosis CP01=86.9*
COc1ccc(S(=O)(=O)NC(C)C(=O)Nc2ccc3c(c2)OCCO3)cc1OC (configuration not stated),0.3,-14.1,0.9,-0.8,-7.1,.,.,
CC(=O)Nc1ccc2c(=O)n(-c3ccccc3)sc2c1,.,78.7*,-2.1,.,69.4*,68.7*,116.7*,Exocytosis CP01=62.0*
